# From PubChem BioAssay AID504362 (National Center for Advancing Translational Sciences (NCATS), 2011)
# “And” between values parts separate entries of the source, which are not always exact repeats. Identical values can stand only once. Inconclusive results are not listed. The source made the active and inactive calls. Calls come from the whole dose curve; as a rule, active = well fitted activation curve with a large enough effect; inconclusive = small, poorly fitted or top-dose-only effect; inactive = flat fitted curve, though single readings scatter.
# Experiment: qHTS Assay for Identifying a Potential Treatment of Ataxia-Telangiectasia: SAR for Probe
# Conditions: F2112 A-T fibroblasts, NCS-induced pKAP1 AlphaLISA
# Description: NIH Chemical Genomics Center [NCGC] NIH Molecular Libraries Probe Centers Network [MLPCN] MLPCN Grant: MH089030-01 Assay Submitter (PI): Wei Zheng and Yosef Shiloh Ataxia-telangiectasia (A-T) is a devastating and progressive disease for which, there is no cure. Although A-T is a multisystem disease, it is stereotyped characterized by its neurological symptoms such as truncal ataxia, due to cerebellar cortical degeneration of the Purkinje and granule cells. Other symptoms of A-T are telangiectasias (dilated blood vessels), primary immunodeficiency, marked sensitivity to ionizing radiation (IR), chromosomal instability and predisposition to cancer. The underlying genetic cause of A-T is null mutations in the ATM (A-T mutated) gene. ATM is a nuclear serine/threonine kinase that functions as a master regulator of the cellular responses to double strand breaks (DSBs) in the DNA. Upon activation by DSBs, ATM phosphorylates a plethora of downstream targets, including KAP-1 on Ser82452. […] To screen for small molecules that will compensate for the loss of ATM in cells derived from A-T patients, we monitored KAP-1 phosphorylation as a readout for ATM-like activity using an AlphaLISA assay. […]
# qHTS Assay Protocol: Step,Parameter,Value,Description 1. […] Readout, EnVision, EnVision plate reader. […] EnVision protocol for 1536-well AlphaScreen read (30ms excitation, 100ms read), about 10 min/plate.
structure (smiles),measurement,value
CC(=O)c1c(O)c(C)c(O)c(Cc2c(O)c3c(c(C(=O)/C=C/c4ccccc4)c2O)OC(C)(C)C=C3)c1O,Potency,29.2 µM (active) and 10 µM (active)
